Results on four compounds are retold here after PubChem BioAssay (NCI).

Compounds without any hit were thinned out: in the full panel of roughly 83,000, 20% have a hit.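 Testing used 96-well plates and a 48-hour single-concentration exposure. Example: -40 means 40% of the starting cells died.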 Values without a mark were called inactive. Activity calls are given as the source filed them. Rule for the calls: active = growth percent below 10; inactive = the rest.

Among the test systems are HCT-15 colon; HT29 colon; SNB-75 CNS; SNB-19 CNS; U251 CNS; PC-3 prostate; SK-MEL-5 melanoma; UACC-62 melanoma; LOX IMVI melanoma; SK-MEL-28 melanoma; SK-MEL-2 melanoma; EKVX NSCLC; SN12C renal; UO-31 renal; TK-10 renal; ACHN renal; CAKI-1 renal; A498 renal; CCRF-CEM leukemia; MOLT-4 leukemia.
Holding throughout (assay): NCI-60 one-dose screen, 48 h (100 = growth as untreated, 0 = no growth, -100 = all killed)
Holding throughout (conditions): 10 µM unless noted

`Cn1c(=O)c2c(nc(Nc3cc(=O)[nH]c(=O)[nH]3)n2Cc2ccccc2)n(C)c1=O`: the growth with HCT-15 colon is 98.3%; with HT29 colon, -4.46% (active); with SNB-75 CNS, -21% (active); in the assay with SNB-19 CNS it was 96.9%; in the assay with U251 CNS it was 12.2%; in the assay with PC-3 prostate, 92.2%. Further, the growth was 98.1% with SK-MEL-5 melanoma; 88.3% in the assay on UACC-62 melanoma; 92.3% in the assay with LOX IMVI melanoma; 101% in the assay with SK-MEL-28 melanoma; -2.98% (active) in the assay on SK-MEL-2 melanoma; 90% in the assay with EKVX NSCLC. Further, the growth with SN12C renal was 95.2%; in the assay with UO-31 renal, 79.5%; in the assay with TK-10 renal, 14.3%; with ACHN renal, 100%; with CAKI-1 renal, 37.9%; in the assay on A498 renal it was -13.8% (active). Also, the growth was 95.1% in the assay with CCRF-CEM leukemia and 92.7% in the assay on MOLT-4 leukemia.

For the compound `CCOC(=O)c1nc2c3ccccc3cnn2c1C(=O)c1ccc(OC)cc1`, the growth in the assay on HCT-15 colon was 96.4%; in the assay with HT29 colon, 98.4%; with SNB-75 CNS, 88.6%; in the assay on SNB-19 CNS, 90.7%; with U251 CNS it was 89.9%; in the assay on PC-3 prostate, 90.9%. The growth in the assay with SK-MEL-5 melanoma was 97.1%; in the assay with UACC-62 melanoma it was 95.5%; in the assay with LOX IMVI melanoma, 94%; with SK-MEL-28 melanoma, 120%; in the assay with SK-MEL-2 melanoma it was 107%; with EKVX NSCLC it was 89.7%. Besides, the growth was 98.5% in the assay with SN12C renal; 79.4% in the assay on UO-31 renal; 140% in the assay with TK-10 renal; 100% with ACHN renal; 86.9% in the assay with CAKI-1 renal; 79.9% with A498 renal. The growth in the assay with CCRF-CEM leukemia is 91.2%; in the assay on MOLT-4 leukemia it was 88.7%.

Consider `COc1cc(CNC(=O)CCCC/C=C/C(C)C)ccc1OCc1cn(-c2ccc([N+](=O)[O-])cc2)nn1`, for which the growth in the assay with HCT-15 colon was 96.2%; in the assay with HT29 colon, 98.1%; with SNB-75 CNS, 83.9%; in the assay on SNB-19 CNS, 97.4%; in the assay with U251 CNS, 86.4%; in the assay with PC-3 prostate, 78%. The growth in the assay with SK-MEL-5 melanoma was 76.1%; with UACC-62 melanoma, 69.3%; with LOX IMVI melanoma, 89.5%; in the assay with SK-MEL-28 melanoma, 102%; with SK-MEL-2 melanoma it was 92%; in the assay on EKVX NSCLC, 75.3%. For the same compound, the growth with SN12C renal was 91.7%; in the assay with UO-31 renal, 60.6%; in the assay with TK-10 renal it was 92.7%; in the assay on ACHN renal, 90.7%; with CAKI-1 renal it was 96.7%; in the assay with A498 renal, 82%. Moreover, the growth with CCRF-CEM leukemia is 84.9%; in the assay with MOLT-4 leukemia, 79.3%.

`CN(C)C1CCN(C(=O)c2ccc(NC(=O)Nc3ccc(-c4nc(N5CCOCC5)c5cccn5n4)cc3)cc2)CC1`: the growth with HCT-15 colon was 40.5%; in the assay with HT29 colon, 6.06% (active); in the assay with SNB-75 CNS it was -40.5% (active); with SNB-19 CNS, 3% (active); in the assay on U251 CNS, 5.17% (active); in the assay with PC-3 prostate, 3.69% (active). Also, the growth in the assay on SK-MEL-5 melanoma was -63.6% (active); with UACC-62 melanoma it was -43.5% (active); with LOX IMVI melanoma, -2.24% (active); in the assay on SK-MEL-28 melanoma, -22.4% (active); in the assay with SK-MEL-2 melanoma, -7.66% (active); in the assay with EKVX NSCLC it was -15% (active). Also, the growth in the assay on SN12C renal was 4.15% (active); with UO-31 renal, 8.27% (active); in the assay on TK-10 renal it was -20.9% (active); in the assay on ACHN renal, 2.19% (active); in the assay with CAKI-1 renal it was 69.6%; with A498 renal, -54.9% (active). Also, the growth in the assay with CCRF-CEM leukemia is 10.5%; in the assay with MOLT-4 leukemia it was 0.188% (active).
